Experimental data: PubChem BioAssay (NCI)
The panel holds about 83,000 compounds, 20% with a hit somewhere; the sample as a whole holds those more often.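 In brief: 96-well plates, 48 h treatment, single concentration, percent growth endpoint.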 Unmarked numbers belong to inactive results. Calls of active or inactive are those of the source. How the source made its calls: active means growth percent below 10; inactive means the rest.

How the values were obtained:
Test in all cases: NCI-60 one-dose screen, 48 h (100 = growth as untreated, 0 = no growth, -100 = all killed)
[1] = tested on: SK-MEL-2 melanoma; settings: 10 µM unless noted
[2] = tested on: SN12C renal; settings: 10 µM unless noted
[3] = tested on: UO-31 renal; settings: 10 µM unless noted
[4] = tested on: TK-10 renal; settings: 10 µM unless noted
[5] = tested on: ACHN renal; settings: 10 µM unless noted
[6] = tested on: CCRF-CEM leukemia; settings: 10 µM unless noted
[7] = tested on: MOLT-4 leukemia; settings: 10 µM unless noted
[8] = tested on: SR leukemia; settings: 10 µM unless noted
[9] = tested on: RPMI-8226 leukemia; settings: 10 µM
[10] = tested on: OVCAR-8 ovarian; settings: 10 µM unless noted
[11] = tested on: OVCAR-5 ovarian; settings: 10 µM unless noted
[12] = tested on: OVCAR-4 ovarian; settings: 10 µM unless noted
[13] = tested on: SK-OV-3 ovarian; settings: 10 µM
[14] = tested on: IGROV1 ovarian; settings: 10 µM unless noted
[15] = tested on: OVCAR-3 ovarian; settings: 10 µM unless noted
[16] = tested on: HS 578T breast; settings: 10 µM unless noted
[17] = tested on: NCI/ADR-RES ovarian; settings: 10 µM unless noted
[18] = tested on: A498 renal; settings: 10 µM unless noted
[19] = tested on: CAKI-1 renal; settings: 10 µM unless noted
[20] = tested on: EKVX NSCLC; settings: 10 µM unless noted

Structure (SMILES)	growth [1]	growth [2] [%]	growth [3]	growth [4] [%]	growth [5] [%]	growth [6]	growth [7]	growth [8]	growth [9]	growth [10]	growth [11] [%]	growth [12] [%]	growth [13]	growth [14]	growth [15]	growth [16]	growth [17]	growth [18]	growth [19] [%]	growth [20] [%]
COc1cccc(-c2ccc3c(c2)C2CCN(Cc4ccccc4)C3C2)c1 (centres undefined)	61.5%	90.4	51.6%	92.4	93.2	63.8%	68.8%	18.4%	59.4%	85%	84.4	86.5	71.1%	59.9%	72.2%	90%	68.8%	–	–	–
COc1ccc(C2OCC(C)(C)CO2)cc1OC	106%	98.5	89.8%	109	107	–	100%	100%	95.6%	105%	100	104	107%	139%	117%	109%	108%	115%	–	–
COc1cc(/C=C/C(=O)C2=C(/C=C/c3ccc(O)c(OC)c3)NC(=O)NC2c2ccc(O)c(OC)c2)ccc1O (centres undefined)	105%	93.6	84.4%	–	88.2	69.8%	70.3%	79%	76.2%	86.3%	94.2	93	116%	113%	104%	81%	107%	101%	93.9	–
CN1CCc2c(Sc3ccc(C(=O)NO)cc3)c3ccccc3n2C1	39.6%	59.4	62.8%	–	64.6	3.13% (active)	6.7% (active)	12.6%	7.63% (active)	7.62% (active)	27.1	28.3	62.4%	75.6%	42.8%	60.2%	75.2%	28.6%	78.8	–
Cn1c2ccccc2c2nn(Cc3ccccc3)c(=O)nc21	103%	107	75.1%	–	88.5	102%	105%	97.7%	101%	107%	92.8	111	105%	120%	107%	106%	109%	104%	94.7	–
FC(F)(F)c1ccc2c(c1)n1cnnc1c1nncn21	112%	106	87.6%	100	112	–	96.4%	84.1%	95.2%	–	110	111	109%	119%	117%	–	113%	94.7%	–	–
Cc1ccc(C(=O)Nc2ccccc2N)cc1	57.5%	64	37.4%	–	87.7	4.67% (active)	30.9%	68%	15%	59.5%	51.1	99.5	92.9%	70.1%	90.8%	71.4%	44.2%	54.9%	93.7	–
O=C1CC(c2ccsc2)c2snc(-c3ccc(Cl)cc3)c2N1 (centres undefined)	27.3%	54	48.4%	53.8	–	16.3%	14.5%	20.9%	12.5%	40.8%	47.7	37.5	-3.45% (active)	40.7%	-14% (active)	46%	16.8%	24.2%	26.6	–
O=S(=O)(Nc1ccccc1Cl)c1ccc(-c2cnc(C3CC3)o2)cc1	39%	48.3	49.8%	61.9	49.8	17.4%	40.9%	41.5%	27.9%	33.8%	38.3	50	–	33.1%	-32.1% (active)	–	8.53% (active)	–	–	–
CCOC(=O)c1[nH]c2cc(Cl)ccc2c1[C@@H](C(=O)NC(C)(C)C)N(CC)C(=O)CCCCC#Cc1cccc2c1CN(C1CCC(=O)NC1=O)C2=O (some centres undefined)	-13.2% (active)	24.4	0.0319% (active)	34.3	–	13.7%	10.1%	12.7%	–	10.9%	39.6	13.2	–	8.84% (active)	8.96% (active)	-12.6% (active)	16.8%	–	–	–
COc1ccc(Nc2[nH]n(C3=Nc4ccccc4Sc4ccccc43)c(=O)c2C#N)cc1	59.4%	50.1	35.6%	65.9	40.3	50.2%	46.5%	70.8%	37%	40.2%	102	47.5	53.5%	55.1%	52.4%	–	45.2%	–	–	–
Cc1cccc2c(=O)c3c(sc12)c(NCCNCCO)nc1ccccc13	79.3%	33.4	29.6%	34.9	–	13.7%	-31.1% (active)	-44.1% (active)	–	34%	64.9	–	–	16.1%	45.1%	54.5%	45.1%	–	22.1	–
CCCCNNC(=O)c1ccc(Br)cc1	44.5%	75.1	25.1%	–	71.4	46.6%	42.1%	40.9%	–	25.8%	41.1	73.9	85%	60.1%	68.8%	56.8%	23.5%	30.2%	60.1	–
Clc1ccc2c(N3CCN(c4ccnc(NC5CCCCC5)n4)CC3)ccnc2c1	72.9%	–	22.4%	61.1	–	8.39% (active)	-3.75% (active)	-36% (active)	2.01% (active)	56.6%	80.8	42.3	62.7%	–	53.4%	67.7%	–	-40.7% (active)	57.8	–
O=C(O)C[C@H](O)C[C@H](O)/C=C/c1c(C2CC2)nc2ccccc2c1-c1ccc(F)cc1	–	30.3	73.3%	111	39.7	–	110%	12.1%	–	61.5%	79	111	93.7%	53.4%	103%	70.1%	37.2%	-28.9% (active)	26.1	93.6
COc1cc(C(F)(F)F)ccc1-c1cc(-c2ccc(F)cc2)n[nH]1	118%	85.2	59.6%	–	77	–	91.2%	107%	–	84.7%	88.7	71.2	104%	80.6%	91.9%	96.3%	91.5%	95.1%	78.4	–
COc1cc(NC(=O)COc2ccccc2)c(C(N)=O)cc1OC	9.86% (active)	44.7	51.3%	–	54.9	–	26.9%	23.3%	–	34.2%	48.8	93.9	30.4%	43.9%	6.16% (active)	29.6%	10.2%	4.84% (active)	37.1	–
